PubChem BioAssay AID686979 (National Center for Advancing Translational Sciences (NCATS), 2013)
Screen size: about 420,000 compounds; about 50,000 (12%) were called active. A call without a number means that no potency is given here. Roughly 26% stayed inconclusive and do not appear here. Calls follow the shape of the dose curve; as a rule, active = well fitted inhibition curve with a large enough effect; inconclusive = small, poorly fitted or top-dose-only effect; inactive = flat fitted curve, though single readings scatter. This excerpt belongs to a sample that is enriched for actives.

Assay: qHTS for Inhibitors of human tyrosyl-DNA phosphodiesterase 1 (TDP1): qHTS in cells in presence of CPT; also: nearly all actives have a fitted effect of over 55% in size
Settings: chicken DT40 Tdp1-/-;hTDP1 cells + 20 nM CPT, ATP luminescence, 48 h; series mostly up to 46.2 µM
How it was run: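 Chicken DT40 Tdp1-/- cells complemented with human TDP1, 400 cells/well, exposed to compounds plus 20 nM camptothecin for at least 48 h at 37 C; viability read as ATP content by CellTiter-Glo luminescence.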
Potency is read from the fitted curve at half-maximal effect.

Row | SMILES | Potency
1 | COc1ccc2[nH]cc(CCNCc3ccc(Br)cc3)c2c1 | 13 µM (active)
2 | CC(=O)C12CC(C)=C(C)CC1CC1C3CCC4=CC(=O)CCC4(C)C3CCC12C (configuration not stated) | 13 µM (active)
3 | Cc1ccccc1N1C(=O)NC(=O)/C(=C\c2cc(C)n(C)c2C)C1=O | inactive
4 | CC(=NC1CCN(Cc2ccccc2)CC1)c1c(O)n(C)c(=O)n(C)c1=O | inactive
5 | O=C(Cc1ccc(Cl)cc1)NCCN1CCN(C(=O)Cc2ccc(Cl)cc2)CC1 | inactive
6 | CCOC(=O)c1c(C)c(C(=O)N2CCC3(CC2)OCCO3)c(C)n1CC | inactive
7 | CCOc1ccc(-c2cc(C)[n+](CCN(CC)CC)c(-c3ccc(OCC)cc3)c2)cc1 | 0.206 µM (active)
8 | Cc1ccc(-c2cc(C(=O)N3CCC4(CC3)OCCO4)no2)cc1 | inactive
9 | CCOC(=O)c1cccc(C2=C(CNC(=O)c3ccncc3)[C@H]3CC[C@@H](C2)N3Cc2ccccc2)c1 | inactive
10 | CC(=O)c1ccc(OC(NC(=O)Cc2ccccc2)C(Cl)(Cl)Cl)cc1 (configuration not stated) | inactive
11 | CCN1CCN(C(=O)Cc2coc3cc(C)cc(C)c23)CC1 | inactive
12 | COP(=O)(OC)C(NC(=O)c1ccc(C)cc1)C(Cl)(Cl)Cl (configuration not stated) | inactive
13 | O=C(COc1ccccc1Cl)Nc1ccc2nc(SCC(=O)N3CCCC3)sc2c1 | 20.6 µM (active)
14 | CCOC(=O)C1(c2ccccc2)CCN(CC(O)c2ccc(NC(C)=O)cc2)CC1 (configuration not stated) | inactive
15 | CN1CCN(C(=S)SCC(=O)Nc2ccc(Cl)cc2C(=O)c2ccccc2)CC1 | 14.6 µM (active)
16 | O=C1NC(=O)C(CCOc2ccccc2)(CCc2ccccc2)C(=O)N1 | inactive
17 | CCOc1ccc(C2SCC(=O)Nc3c2c(C)nn3C2CCOC(C)(C)C2)cc1 (configuration not stated) | inactive
18 | CCN1C[C@]2(COC)C(O)C[C@H](OC)[C@@]34C5C[C@]6(O)C(OC)C(O)[C@](OC(C)=O)(C5C6OC(=O)c5ccccc5)C(C(OC)C23)C14 (some centres not stated) | inactive
19 | COc1ccc(C)cc1N(CC(=O)N1CCC(C)CC1)S(=O)(=O)c1ccc(C)cc1 | 18.4 µM (active)
20 | COc1ccccc1OC(=O)c1ccc(C)c(S(=O)(=O)N2CCOCC2)c1 | inactive
21 | c1cncc(CNCCc2c[nH]c3ccccc23)c1 | inactive
22 | COC(=O)CN(CCCl)P1(=O)OCCCN1CCCl (configuration not stated) | inactive
23 | COc1ccc(C2Oc3c(I)c(OC)cc(OC)c3CC2O)cc1OC (configuration not stated) | inactive
24 | COP(=O)(NS(=O)(=O)c1ccccc1)OC | inactive
25 | C[N+]1(C)CCOC(O)(c2ccc(-c3ccc(C4(O)C[N+](C)(C)CCO4)cc3)cc2)C1 (configuration not stated) | inactive
26 | CCC1(C)CC(CCNCc2ccc(N(C)C)cc2)(c2ccc(F)cc2)CCO1 (configuration not stated) | 16.4 µM (active)

Row | SMILES | Potency
27 | CC(CCC(=O)O)C1CCC2C3C(O)C[C@@H]4CC(O)CC[C@@]4(C)C3CC[C@@]12C (some centres not stated) | inactive
28 | C[C@]12CCC3C(CC[C@H]4C[C@@H](O)CC[C@]34C)C1C[C@@H](O)[C@H]2O (some centres not stated) | inactive
29 | CC[N+]1(C)CCCC(OC(=O)C(O)(c2ccccc2)c2ccccc2)C1 (configuration not stated) | inactive
30 | COC(=O)C(c1ccccc1)N1CCCCCC1 (configuration not stated) | inactive
31 | c1ccc2sc(SNC3CCCCC3)nc2c1 | inactive
32 | Cc1cc(C)c2c(c1)NP(=S)(c1ccccc1)N2 (configuration not stated) | inactive
33 | NC(=O)Cn1cc(C(=O)c2ccccc2F)c2ccccc21 | inactive
34 | CCOP(=O)(OCC)C(NC(=O)c1ccc(C)cc1)C(Cl)(Cl)Cl (configuration not stated) | inactive
35 | O=C(N/N=C/c1c(O)n(Cc2ccccc2)c(=O)[nH]c1=O)c1ccccc1 | inactive
36 | COC(=O)C1=C(c2ccc(OCc3ccccc3)cc2)C[C@@H]2CC[C@H]1N2C(=O)NCc1cccc(F)c1 | 25.9 µM (active)
37 | CC=C(C)C(=O)OC1CCN2CC=C(COC(=O)C(O)(C(C)OC)C(C)(C)O)C12 (configuration not stated) | inactive
38 | CCc1nnc(NS(=O)(=O)c2ccc(N=Cc3c(O)n(-c4ccccc4)c(=O)[nH]c3=O)cc2)s1 | inactive
39 | COC(=O)C1=C(c2ccccc2)C[C@@H]2CC[C@H]1N2C(=O)NCc1ccco1 | inactive
40 | CN(C)c1cccc(C(=O)Nc2nc3ccc(S(=O)(=O)NC(C)(C)C)cc3s2)c1 | 10.3 µM (active)
41 | Cc1ncsc1CCCl | inactive
42 | CC1(C)OC[C@@H](COC(=O)CCc2ccc(OC[C@@H](O)CNCCNC(=O)N3CCOCC3)cc2)O1 | inactive
43 | COc1ccc(NC(=O)N2CCC3(CC2)OCCO3)c(OC)c1 | inactive
44 | CCOP(=O)(OCC)C(NC(=O)c1ccc(OC)cc1)C(Cl)(Cl)Cl (configuration not stated) | inactive
45 | COc1cc(C(c2c(O)c3ccccc3oc2=O)c2c(C)n(C)n(-c3ccccc3)c2=O)ccc1O (configuration not stated) | inactive
46 | CN(C)C1C(=O)C(C(N)=O)=C(O)[C@@]2(O)C(=O)C3=C(O)c4c(O)cccc4[C@@](C)(O)C3C[C@@H]12 (some centres not stated) | 21.1 µM (active)
47 | N#CC1=C(N)Oc2c(c(=O)oc3ccccc23)C1c1ccccc1OC(=O)c1cccs1 (configuration not stated) | 18.4 µM (active)
48 | Clc1ccc([C@@H]2C[C@H]3CC[C@@H]2N3)cn1 | inactive
49 | ClC(Cl)(Cl)c1ccccc1 | inactive
50 | CN(C)/C=C(\C=[N+](C)C)c1[nH]ncc1[N+](=O)[O-] | inactive
51 | Fc1ccc(C(OCCN2CCN(C/C=C\c3ccccc3)CC2)c2ccc(F)cc2)cc1 | 5.31 µM (active)
52 | COC([CH2][Hg])CNC(=O)c1ccccc1OCC(=O)O (configuration not stated) | 1.06 µM (active)

Row | SMILES | Potency
53 | COC1C(O)C(C)OC(OC2CCC3(C=O)C(CCC4C3CCC3(C)C(C5=CC(=O)OC5)CCC43O)C2)C1O (configuration not stated) | 0.206 µM (active)
54 | COc1ccc(CCn2c(O)c(C=NC3CC3)c(=O)[nH]c2=O)cc1OC | inactive
55 | C[C@@H]1C[C@@H]2O[C@H]2/C=C\C=C\C(=O)Cc2c(Cl)c(O)cc(O)c2C(=O)O1 | 0.0411 µM (active)
56 | ClCCN(CCCl)c1ccc(C=Nc2ccc(/C=C/c3ccnc4ccccc34)cc2)cc1 | 10 µM (active)
57 | c1ccc(CCN2CCC3(CC2)OCCO3)cc1 | inactive
58 | CCOC(=O)c1c(N)n(CCN2CCOCC2)c2nc3ccccc3nc12 | inactive
59 | c1ccc2sc(N3CCNCC3)nc2c1 | inactive
60 | COc1ccc(NC(=O)N2Cc3ccccc3-n3nncc3C2)cc1 | inactive
61 | CCN(CC)CCOC(=O)c1cc2cc(COC)ccc2o1 | inactive
62 | COc1ccc2cc1Oc1ccc(cc1)C[C@H]1c3cc(c(OC)cc3CCN1C)Oc1c(O)c(OC)cc3c1[C@H](C2)N(C)CC3 | 8.2 µM (active)
63 | CCOC(=O)C1=C(C)OC(N)=C(C(=O)OC)C12C(=O)Nc1ccc(Br)cc12 (configuration not stated) | inactive
64 | C/C(=C\C=C/[C@@H](C)C(=O)O)[C@H]1CN[C@H](C(=O)O)[C@@H]1CC(=O)O | inactive
65 | CC[N+]1(CCOC(=O)C(O)(c2ccccc2)c2ccccc2)CCCCC1 | inactive
66 | COC(=O)CN1C(=O)C2(C(C(=O)OC)=C(N)Oc3ccccc32)C2=C1CC(C)(C)CC2=O (configuration not stated) | inactive
67 | CN(C)S(=O)(=O)c1cc(C(=O)N2CCC(C(=O)O)(c3ccccc3)CC2)ccc1Cl | inactive
68 | CCOP(=O)(OCC)C(O)c1ccc(OC)cc1OC (configuration not stated) | inactive
69 | Oc1ccc2c3c1OC1[C@H](O)CC[C@@]4(O)[C@@H](C2)N(CC2CC2)CC[C@]314 (some centres not stated) | inactive
70 | CCOC(=O)CNC(=O)N1Cc2cc(N3CCCCC3)ccc2-n2nncc2C1 | inactive
71 | COC(=O)C1=C(c2ccc(C(C)=O)cc2)C[C@@H]2CC[C@H]1N2C(=O)NCCNC(C)=O | inactive
72 | Cc1nc2ccccn2c1P(=S)(N1CCCCC1)N1CCCCC1 | 20.6 µM (active)
73 | CCOC(=O)[C@]12Cc3cc(OC)ccc3[C@H]1N(C(C)C)C(=O)c1ccccc12 | 13 µM (active)
74 | Cc1ccc(Cn2c(C)c3cnn(CC(=O)N4CCC5(CC4)OCCO5)c(=O)c3c2C)cc1 | 20.6 µM (active)
75 | c1csc(CN2CCCC3(CCNCC3)C2)n1 | inactive
76 | CCCCOc1ccc(C(=O)N2CC(=O)Nc3ccc(Br)cc3C2c2ccc(F)cc2)cc1 (configuration not stated) | 23.1 µM (active)
77 | COC1CC(OC2CC[C@@]3(C=O)C4CC[C@]5(C)C(C6=CC(=O)OC6)CC[C@@]5(O)C4CC[C@]3(O)C2)OC(C)C1O (some centres not stated) | 1.3 µM (active)
78 | CN(C)CC1Oc2ccccc2OC1(O)c1ccccc1 (configuration not stated) | 2.06 µM (active)

Row | SMILES | Potency
79 | COCCNC(=O)CN1C2CCC1CC(O)(c1cccnc1)C2 (configuration not stated) | inactive
80 | C=CCn1c(O)c(/C=N/N2CCOCC2)c(=O)[nH]c1=S | inactive
81 | CN(C)C(=O)Oc1ccc(OCc2cccc[n+]2C)cc1 | inactive
82 | COC(=O)C1=C(c2ccc(F)cc2OCc2ccccc2)C[C@@H]2CC[C@H]1N2C(=O)NCc1ccc(Cl)cc1 | 20.6 µM (active)
83 | CCC(C)n1c(O)c(/C=N/Nc2nc3c(c(=O)n(C)c(=O)n3C)n2C)c(=O)[nH]c1=S (configuration not stated) | inactive
84 | C=CCN(CC=C)C(=O)Nc1ccc(OCC)cc1 | inactive
85 | CC(C)c1c(CN(C)C(C)Cc2ccccc2)n(C)n(-c2ccccc2)c1=O (configuration not stated) | inactive
86 | N[C@H](Cc1o[nH]c(=O)c1Cl)C(=O)O | inactive
87 | CN(C)P(=S)(Nc1ccccc1)C(Cl)(Cl)Cl (configuration not stated) | inactive
88 | COc1cc(C(=O)N2Cc3ccc(Br)cc3-n3nncc3C2)cc(OC)c1OC | inactive
89 | CCN1CCN(Cc2cc(OC)c3c(c2)OCO3)CC1 | inactive
90 | C[C@@H]1CC[C@@]2(OC1)O[C@H]1C[C@H]3[C@@H]4CC=C5C[C@@H](O)[C@H](O)C[C@]5(C)C4CC[C@]3(C)[C@H]1[C@@H]2C (some centres not stated) | 20.6 µM (active)
91 | Cc1ccc(P(=S)(c2ccc(C)o2)N2CCOCC2)o1 | inactive
92 | Cc1cc(C(=O)OCC(=O)Nc2c(F)cccc2F)c(C)n1C1CC1 | inactive
93 | C[C@H]1CN([C@@H](C)CO)C(=O)CCCn2nncc2CO[C@H]1CN(C)C(=O)Oc1ccccc1 | inactive
94 | Clc1cccc(Cl)c1Cl | inactive
95 | COC(=O)N(c1ccc(OC)cc1)P1(=S)OCCC(C)O1 (configuration not stated) | 14.6 µM (active)
96 | O=C(O)/C=C/c1ccc2c(c1)OCO2 | inactive
97 | COc1ccc(-c2nn(CCC#N)cc2C(=O)Nc2ccc(C(C)=O)cc2)cc1 | inactive
98 | Cc1ccsc1C(=O)C1CCCN(Cc2ccc(O)cc2)C1 (configuration not stated) | inactive
99 | O=C(O)C1CSC(c2cccnc2)N1 (configuration not stated) | inactive
100 | CNC(=O)Nc1ccc(C(O)(C(=O)OC)C(F)(F)F)cc1 (configuration not stated) | inactive
101 | COC(=O)[C@@]12C[C@@H](CC(=O)NCc3cccc(C(F)(F)F)c3)C(=O)N(Cc3ccco3)C1=CCC(C)(C)C2 | 20.6 µM (active)
102 | O=c1c2ccccc2nc(-c2ccccc2)n1-c1ccccn1 | inactive
